We go through five molecules from PubChem BioAssay.

Assay [1] in a line: small molecules captured by biotinylated probe aFSTL3 – biochemical, small-molecule microarray, fluorescence 635/667, stem cell growth factor project, primary screen (AID 1064).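 Also: measures binding of the biotinylated anti-FSTL3 antibody to printed compounds.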 The settings on record: higher = more signal.
The nature of assay [2]: binders from COS7 lysate, DM2A8 probe, primary screen, torsin A project, cell lysate, small-molecule microarray, fluorescence 635/667 (AID 1065). The settings on record: higher = more signal, COS7 lysate expressing mutant human TOR1A.
Assay [3] can be described thus: small molecules captured by biotinylated probe aFGF2 – biochemical, small-molecule microarray, fluorescence 635/667, stem cell growth factor project, primary screen (AID 1067).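 Also: measures binding of biotinylated aFGF2 protein to printed compounds on slides; z-score merges feature fluorescence and signal-to-noise across triplicate slides.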 Particulars: higher = more signal.
The nature of assay [4]: small molecules captured by biotinylated probe aFGF10 – biochemical, small-molecule microarray, fluorescence 635/667, stem cell growth factor project, primary screen (AID 1071).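 Also: score merges 667 nm spot intensity and signal to noise from triplicate slides.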 The settings on record: higher = more signal.
Assay [5] addresses Neurogenic locus notch homolog protein 2 (Homo sapiens) (UniProt Q04721). Put plainly: small molecules binding Notch2 protein – biochemical, small-molecule microarray, 635 nm fluorescence, stem cell growth factors, primary screen (AID 1073). The settings on record: higher = more signal.
In assay [6] the target is Pro-neuregulin-1, membrane-bound isoform (Homo sapiens) (UniProt Q02297). Put plainly: small molecules binding neuregulin-1 protein – biochemical, small-molecule microarray, fluorescence 635/667, psychiatric disease protein project, primary screen (AID 1075).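 Also: score combines 667 nm spot fluorescence with signal to noise.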 The settings on record: NRG1 binding, 635 nm fluorescence, higher = more signal.
The test system of assay [7] is Neuregulin-1 EGF-like domain. Put plainly: small molecules binding NRG1 EGF domain – biochemical, small-molecule microarray, 635 nm fluorescence, primary screen (AID 1081).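 Also: binding of the protein to compounds printed on small-molecule microarray slides.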 The settings on record: higher = more signal.
The nature of assay [8]: FRG1 expression reporter modulators in myotubes – cell-based, C2C12 myotubes, firefly/Renilla luciferase, luminescence, FRG1 inhibition for FSHD, primary screen (AID 1084). The settings on record: FRG1 promoter luciferase, higher = more signal, called active from +8 up or from −8 down.
The nature of assay [9]: small molecules captured by biotinylated probe aFST – biochemical, small-molecule microarray, fluorescence 635/667, stem cell growth factor project, primary screen (AID 1086).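 Also: score merges 667 nm fluorescence with signal-to-noise of each printed compound spot.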 The settings on record: higher = more signal.
The nature of assay [10]: binders of probe aHhip on microarray, primary screen, stem cell growth factor project, biochemical, small-molecule microarray, fluorescence 635/667 (AID 1087).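 Also: score merges spot fluorescence at 667nm with spot signal to noise ratio.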 Particulars: higher = more signal.
Assay [11] deals with PRMT1 (protein arginine N-methyltransferase 1). Put plainly: small molecules binding arginine methyltransferase PRMT1 – biochemical, small-molecule microarray, 635 nm fluorescence, primary screen (AID 1088).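 Also: binding of Prmt1 protein to compounds spotted on small-molecule microarray slides.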 The settings on record: higher = more signal.
Assay [12] in a line: growth effects on S. cerevisiae YJM789 – YJM789 clinical isolate, OD600, 24 h, basal, primary screen (AID 1089).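 Also: growth of clinical yeast isolate S. cerevisiae YJM 789 seeded 1000 cells per well; test concentration not given here.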 Particulars: higher = more signal, called active from +8 up or from −8 down.
The nature of assay [13]: S. pombe growth modifiers, basal conditions – strain 972, OD600, 24 h, no modulator, primary screen (AID 1090).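 Also: basal condition with compound alone and no growth modifier present; test concentration not given here.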 The settings on record: S. pombe 972 growth, higher = more signal, called active from +8 up or from −8 down.
Assay [14] is described as follows: budding yeast growth modifiers under rapamycin – strain BY4716, OD600, 96 h, primary screen (AID 1091). Also: test concentration not given here. Particulars: S. cerevisiae BY4716 + rapamycin, higher = more signal, called active from +8 up or from −8 down.
In assay [15] the target is Torsin-1A-interacting protein 2 (Homo sapiens) (UniProt Q8NFQ8). The experiment in a line: small molecules binding lysate-expressed LULL1 – cell lysate, human LULL1 lysate, 635/667 nm fluorescence, primary screen (AID 1092).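 Also: probe is lysate of COS7 cells overexpressing human LULL1; score merges per-feature 667 nm fluorescence with signal-to-noise.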 Particulars: small-molecule microarray, hLULL1 lysate binding, 635 nm fluorescence; higher = more signal.
A short description of assay [16]: optical density change of DRC41 E. coli – strain DRC41, OD650, 24 h, E. coli filamentation project, primary screen (AID 1093).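 Also: MC1000 strain lacking acrAB efflux and sulA so SOS filamentation is blocked; test concentration not given here.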 The settings on record: E. coli DRC41 growth, higher = more signal, called active from +8 up or from −8 down.
A short description of assay [17]: probe aLefty2 binding to arrayed compounds – biochemical, biotinylated probe, 635/667 nm fluorescence, primary screen (AID 1094).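 Also: score merges spot fluorescence near 667 nm with spot signal-to-noise ratio.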 The settings on record: small-molecule microarray, higher = more signal.
For assay [18], the system named is Noggin (protein binding on small-molecule microarray). Put plainly: small molecules binding Noggin protein – biochemical, 635/667 nm fluorescence, primary screen (AID 1095).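 Also: score merges 667 nm feature fluorescence with signal to noise over triplicate slides.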 The settings on record: 635 nm fluorescence, higher = more signal.
For assay [19], the target named is Neurogenic locus notch homolog protein 3 (Homo sapiens) (UniProt Q9UM47). The experiment in a line: small molecules binding NOTCH3 protein – biochemical, 635/667 nm fluorescence, primary screen (AID 1096). The settings on record: small-molecule microarray, 635 nm fluorescence, higher = more signal.
Sequence of Neurogenic locus notch homolog protein 3 (Homo sapiens) (Q9UM47 whole entry, looked up): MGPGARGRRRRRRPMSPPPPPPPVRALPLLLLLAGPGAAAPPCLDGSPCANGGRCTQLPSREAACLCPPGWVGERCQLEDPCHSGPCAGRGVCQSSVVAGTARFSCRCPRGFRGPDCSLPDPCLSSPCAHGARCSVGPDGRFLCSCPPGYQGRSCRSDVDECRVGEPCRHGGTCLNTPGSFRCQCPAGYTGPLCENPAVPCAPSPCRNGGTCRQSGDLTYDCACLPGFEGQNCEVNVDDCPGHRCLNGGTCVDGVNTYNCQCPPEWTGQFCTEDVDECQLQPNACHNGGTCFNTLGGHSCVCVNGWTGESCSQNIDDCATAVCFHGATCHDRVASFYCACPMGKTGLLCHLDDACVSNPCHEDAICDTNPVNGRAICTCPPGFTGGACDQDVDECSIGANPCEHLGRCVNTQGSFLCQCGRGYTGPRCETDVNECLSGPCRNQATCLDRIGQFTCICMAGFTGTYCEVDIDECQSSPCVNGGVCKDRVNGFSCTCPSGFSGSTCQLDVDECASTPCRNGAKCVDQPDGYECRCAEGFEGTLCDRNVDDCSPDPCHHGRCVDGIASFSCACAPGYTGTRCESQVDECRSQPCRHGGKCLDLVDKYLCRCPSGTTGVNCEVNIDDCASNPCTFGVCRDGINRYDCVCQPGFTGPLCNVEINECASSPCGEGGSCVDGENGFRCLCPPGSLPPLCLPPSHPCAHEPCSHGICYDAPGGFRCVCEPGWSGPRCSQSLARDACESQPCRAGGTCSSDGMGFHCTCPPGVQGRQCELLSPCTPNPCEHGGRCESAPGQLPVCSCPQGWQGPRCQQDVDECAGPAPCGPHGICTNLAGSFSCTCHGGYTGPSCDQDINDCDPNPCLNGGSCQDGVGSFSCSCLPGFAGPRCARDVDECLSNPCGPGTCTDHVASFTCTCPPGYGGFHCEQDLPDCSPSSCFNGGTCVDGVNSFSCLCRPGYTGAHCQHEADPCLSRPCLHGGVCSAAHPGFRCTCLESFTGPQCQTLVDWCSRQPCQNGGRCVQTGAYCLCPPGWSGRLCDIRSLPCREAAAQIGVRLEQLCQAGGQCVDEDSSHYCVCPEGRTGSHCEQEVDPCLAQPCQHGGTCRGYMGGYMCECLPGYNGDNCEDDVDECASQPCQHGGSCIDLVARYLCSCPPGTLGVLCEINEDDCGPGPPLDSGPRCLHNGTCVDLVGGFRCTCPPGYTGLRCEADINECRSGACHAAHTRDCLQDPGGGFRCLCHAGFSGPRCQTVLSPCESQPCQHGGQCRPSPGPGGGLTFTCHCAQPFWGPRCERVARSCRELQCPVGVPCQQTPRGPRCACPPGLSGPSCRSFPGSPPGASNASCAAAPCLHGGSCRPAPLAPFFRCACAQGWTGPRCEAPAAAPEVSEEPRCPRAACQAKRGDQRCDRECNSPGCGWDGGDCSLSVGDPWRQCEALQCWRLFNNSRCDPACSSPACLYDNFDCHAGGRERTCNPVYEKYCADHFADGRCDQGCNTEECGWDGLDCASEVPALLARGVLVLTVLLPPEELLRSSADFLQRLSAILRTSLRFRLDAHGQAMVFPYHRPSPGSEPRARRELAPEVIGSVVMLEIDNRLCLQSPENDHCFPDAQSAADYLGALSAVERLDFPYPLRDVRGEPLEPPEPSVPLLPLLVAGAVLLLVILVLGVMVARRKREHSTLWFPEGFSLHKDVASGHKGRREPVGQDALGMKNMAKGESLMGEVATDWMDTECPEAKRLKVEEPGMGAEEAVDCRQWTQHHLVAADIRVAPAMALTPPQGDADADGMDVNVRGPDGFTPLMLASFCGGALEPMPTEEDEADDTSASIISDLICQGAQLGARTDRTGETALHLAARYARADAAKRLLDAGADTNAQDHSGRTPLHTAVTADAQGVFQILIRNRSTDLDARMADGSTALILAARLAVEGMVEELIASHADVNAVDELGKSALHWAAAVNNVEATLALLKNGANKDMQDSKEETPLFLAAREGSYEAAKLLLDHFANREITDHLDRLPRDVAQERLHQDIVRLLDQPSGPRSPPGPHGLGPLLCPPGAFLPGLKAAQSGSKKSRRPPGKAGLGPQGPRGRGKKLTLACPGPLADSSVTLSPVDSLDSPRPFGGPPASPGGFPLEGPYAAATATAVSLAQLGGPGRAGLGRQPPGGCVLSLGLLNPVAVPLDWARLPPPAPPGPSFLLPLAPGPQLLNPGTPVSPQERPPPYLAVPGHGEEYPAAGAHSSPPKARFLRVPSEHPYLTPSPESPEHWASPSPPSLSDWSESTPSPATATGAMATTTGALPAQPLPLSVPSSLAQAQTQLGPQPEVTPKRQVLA
A short description of assay [20]: probe aEGFR binding to arrayed compounds – biochemical, biotinylated probe, 635/667 nm fluorescence, primary screen (AID 1097).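 Also: probe is a biotinylated anti-EGFR antibody binding compounds printed on slides; score combines fluorescence near 667 nm and signal to noise of each spot.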 Particulars: small-molecule microarray, higher = more signal.

Activity calls are given as the source filed them.

Sequence of Neurogenic locus notch homolog protein 2 (Homo sapiens) (Q04721 whole entry, looked up, canonical isoform): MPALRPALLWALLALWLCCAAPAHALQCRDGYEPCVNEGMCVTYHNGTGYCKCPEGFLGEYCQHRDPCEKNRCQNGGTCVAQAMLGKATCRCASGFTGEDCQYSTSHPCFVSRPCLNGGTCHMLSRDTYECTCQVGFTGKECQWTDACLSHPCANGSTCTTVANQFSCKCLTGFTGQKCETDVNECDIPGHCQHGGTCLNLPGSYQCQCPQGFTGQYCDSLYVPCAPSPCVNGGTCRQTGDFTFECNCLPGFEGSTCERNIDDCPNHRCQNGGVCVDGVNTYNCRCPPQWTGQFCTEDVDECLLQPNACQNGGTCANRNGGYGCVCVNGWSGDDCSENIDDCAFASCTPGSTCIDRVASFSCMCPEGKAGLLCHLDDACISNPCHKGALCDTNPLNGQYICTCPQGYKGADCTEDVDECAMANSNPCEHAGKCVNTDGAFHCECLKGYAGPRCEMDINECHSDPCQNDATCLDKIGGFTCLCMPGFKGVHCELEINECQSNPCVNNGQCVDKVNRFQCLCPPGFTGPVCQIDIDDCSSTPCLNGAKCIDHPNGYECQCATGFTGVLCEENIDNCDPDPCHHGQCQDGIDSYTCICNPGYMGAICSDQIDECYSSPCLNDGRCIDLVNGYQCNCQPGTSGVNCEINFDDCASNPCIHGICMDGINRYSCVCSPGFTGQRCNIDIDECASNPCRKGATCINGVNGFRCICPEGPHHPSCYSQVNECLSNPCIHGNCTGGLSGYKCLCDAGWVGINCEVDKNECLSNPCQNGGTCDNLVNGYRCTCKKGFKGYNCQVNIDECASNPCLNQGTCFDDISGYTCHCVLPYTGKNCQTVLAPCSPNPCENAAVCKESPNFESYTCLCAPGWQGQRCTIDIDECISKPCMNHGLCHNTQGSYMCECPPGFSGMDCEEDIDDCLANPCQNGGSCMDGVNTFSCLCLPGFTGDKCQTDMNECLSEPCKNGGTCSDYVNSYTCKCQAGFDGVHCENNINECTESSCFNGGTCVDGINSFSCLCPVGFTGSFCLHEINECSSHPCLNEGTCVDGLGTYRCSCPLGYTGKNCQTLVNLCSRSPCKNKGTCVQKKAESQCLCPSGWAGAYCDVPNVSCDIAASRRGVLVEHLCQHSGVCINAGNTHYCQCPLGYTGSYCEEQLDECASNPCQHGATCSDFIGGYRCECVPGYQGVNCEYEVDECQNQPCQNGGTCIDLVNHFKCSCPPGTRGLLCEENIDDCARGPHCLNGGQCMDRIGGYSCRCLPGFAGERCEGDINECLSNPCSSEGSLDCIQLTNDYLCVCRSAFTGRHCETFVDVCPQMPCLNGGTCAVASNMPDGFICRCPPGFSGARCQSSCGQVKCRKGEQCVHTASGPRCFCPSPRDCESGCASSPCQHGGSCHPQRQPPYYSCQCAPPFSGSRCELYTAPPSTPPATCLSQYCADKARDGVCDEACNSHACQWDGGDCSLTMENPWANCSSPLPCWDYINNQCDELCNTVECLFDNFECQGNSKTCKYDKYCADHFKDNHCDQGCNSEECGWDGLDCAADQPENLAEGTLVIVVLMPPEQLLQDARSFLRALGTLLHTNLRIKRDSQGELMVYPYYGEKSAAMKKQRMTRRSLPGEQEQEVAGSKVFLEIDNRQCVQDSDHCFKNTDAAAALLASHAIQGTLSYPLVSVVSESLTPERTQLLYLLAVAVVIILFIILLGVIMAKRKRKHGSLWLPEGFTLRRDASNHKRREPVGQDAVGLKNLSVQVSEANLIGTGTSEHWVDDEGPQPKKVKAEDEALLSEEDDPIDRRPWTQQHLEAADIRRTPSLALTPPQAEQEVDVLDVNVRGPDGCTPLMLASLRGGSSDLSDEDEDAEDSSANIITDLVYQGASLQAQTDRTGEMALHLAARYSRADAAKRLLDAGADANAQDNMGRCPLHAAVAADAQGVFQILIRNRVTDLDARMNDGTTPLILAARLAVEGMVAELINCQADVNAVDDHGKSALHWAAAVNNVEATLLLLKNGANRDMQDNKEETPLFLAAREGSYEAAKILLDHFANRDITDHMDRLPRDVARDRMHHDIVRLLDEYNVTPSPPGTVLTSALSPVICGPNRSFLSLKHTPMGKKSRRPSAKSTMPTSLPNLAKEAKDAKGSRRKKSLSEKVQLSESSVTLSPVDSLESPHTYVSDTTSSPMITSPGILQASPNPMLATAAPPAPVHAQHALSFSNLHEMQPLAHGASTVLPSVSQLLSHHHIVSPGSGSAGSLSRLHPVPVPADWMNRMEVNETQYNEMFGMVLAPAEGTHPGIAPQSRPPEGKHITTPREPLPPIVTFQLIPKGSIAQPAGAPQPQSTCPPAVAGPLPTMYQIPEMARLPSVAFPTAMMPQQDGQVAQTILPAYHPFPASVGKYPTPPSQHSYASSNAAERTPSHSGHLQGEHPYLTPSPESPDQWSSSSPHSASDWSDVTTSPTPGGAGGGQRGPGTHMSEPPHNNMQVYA

On to `CCOC(=O)C1=CC[C@@H](c2cccc(Cl)c2)N(S(=O)(=O)c2ccc(C)cc2)[C@H]1c1ccc(C#N)cc1`, for which the composite z-score in assay [1] is 0.128; in [2], 0.0669; in [3], 0.104; in assay [4] it was 0.862; in assay [5], 1.65; in [6], 1.61. Moreover, the composite z-score is 1.15 in assay [7]; 0.751 in assay [9]; 0.0274 in assay [10]; 1.56 in assay [11]; 3.18 in [15]; -0.0018 in [17]. Besides, the composite z-score in assay [18] was determined as 0.156; in assay [19], 1.05; in assay [20] it was 0.191. Further, the z-score in assay [8] was -0.534 (inactive); in [12], 0.914 (inactive); in assay [13], 1.99 (inactive); in assay [14] it was 2.58 (inactive); in assay [16], -1.2 (inactive).

As for `C=CCC(OC(C)=O)[C@@H]1[C@@H](N(Cc2cc3ccccc3o2)C(=O)c2cccc3ccccc23)c2cc(OCCCO)ccc2N1C(=O)Cc1ccc2ccccc2c1` (stereo not given in full), the composite z-score in assay [1] was -0.0977; in assay [2] it was 0.0901; in assay [3] it was -0.0383; in assay [4], 0.0537; in assay [5], -0.127; in assay [6], 0.144. The composite z-score in assay [7] was 0.195; in [9], 0.309; in [10], 0.0749; in assay [11], 0.37; in assay [15] it was 0.797; in assay [17] it was -0.0898. In addition, the composite z-score in [18] is -0.233; in assay [19] it was -0.164; in [20], -0.123. Besides, the z-score in assay [8] is -2.3 (inactive); in assay [12], 0.263 (inactive); in assay [13], 0.246 (inactive); in [14] it was 0.445 (inactive); in assay [16] it was 0.117 (inactive).

For `O=C1C[C@@](C(=O)O)(c2ccc([N+](=O)[O-])cc2)[C@@H](c2ccc(CO)cc2I)N1CC12CC3CC(CC(C3)C1)C2`, the composite z-score in [1] is 0.525; in assay [2], 0.773; in [3], -0.124; in assay [4], 0.14; in assay [5] it was 1.41; in assay [6] it was 1.48. Also, the composite z-score in assay [7] is 0.843; in [9] it was 0.806; in assay [10], 0.0497; in [11] it was 1.47; in assay [15], 2.79; in assay [17], -0.0096. The values for the composite z-score in assay [18], in assay [19] and in assay [20] were 0.0251, 1.06 and -0.0056, respectively. In addition, the z-score was -1.55 (inactive) in assay [8]; -0.12 (inactive) in [12]; -3.03 (inactive) in assay [13]; 5.6 (inactive) in [14]; 0.177 (inactive) in assay [16].

As to `COCCCNC(=O)[C@@]1(Cc2ccccc2I)c2ccccc2C(=O)N(Cc2ccccc2)[C@H]1c1ccc(CO)cc1`, the composite z-score in assay [1] is 0.094; in [2] it was -0.785; in assay [3], -0.142; in assay [4], -0.487; in [5], -1.61; in [6], 0.542. Moreover, the composite z-score in [7] is 1.34; in assay [9], -0.656; in assay [10] it was 0.0695; in assay [11], 0.96; in assay [15], 1.62; in assay [17], -0.204. Further, the composite z-score in assay [18] is -1.27; in assay [19], -1.37; in assay [20], -0.302. The z-score in assay [8] is -4.46 (inactive); in assay [12], 0.411 (inactive); in [13] it was 0.512 (inactive); in assay [14] it was 0.951 (inactive); in [16], 0.0006 (inactive).

Take `Cc1c(NC(=O)/C(C#N)=C/C=C/c2ccccc2)c(=O)n(-c2ccccc2)n1C`: the composite z-score was -0.438 in [1]; -0.0022 in assay [2]; -0.0035 in assay [3]; 0.286 in assay [4]; 0.654 in assay [5]; 0.757 in [6]. Also, the composite z-score in [7] is 0.825; in assay [9], 0.003; in assay [10], 0.237; in assay [11] it was 0.311; in assay [15], 0.396; in [17], -0.31. The composite z-score is 0.244 in assay [18], 0.478 in [19] and -0.0293 in assay [20]. Further, the z-score in assay [8] was 4.07 (inactive); in assay [12], 0.243 (inactive); in [13], -0.678 (inactive); in assay [14], 0.561 (inactive); in [16], 1.94 (inactive).
